In PubChem BioAssay AID449764 (Southern Research Specialized Biocontainment Screening …, 2010) one finds outcome data, which are given here for 61 molecules.

The campaign covered roughly 2,300 compounds. About 1,700 (74%) were called active. No rule for the calls is given here. So high a share suggests a set chosen from earlier hits. The list shows a part of the results. Entries with a potency or affinity are not part of this list.

The experiment in a line: Mycobacterium tuberculosis H37Rv growth inhibition, no glycerol, confirmatory dose response (AID 449764).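 Also: growth read after 7 days of incubation.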 Particulars: series mostly up to 100 µM.
Regarding `Cc1cc(=O)oc2cc(OC(=O)C3CCN(C(=O)c4ccc(F)cc4)CC3)ccc12`, the molecule was called inactive.

With `CC12CN3CCN(CC(C3)/C1=N\NC(=O)Nc1cccc(Cl)c1)C2`, the molecule was called inactive.

Consider `Cc1ccccc1-c1nc(CN2CCC(C(=O)NCCC3=CCCCC3)CC2)c(C)o1`, for which the result was inactive.

On to `Cc1ccc2nc(SCC(=O)Nc3ccc4c(c3)CCC4)[nH]c2c1`, for which the result was inactive.

Regarding `CCCc1cc2c(cc1NC(=O)c1ccccc1Cl)OCO2`, the call was inactive.

Regarding `Cc1sc2nc3c4ccccc4c(NCc4ccco4)nn3c(=O)c2c1C`, the call was inactive.

With `Cc1ccc(C2CN(C)C3(C(=O)Nc4ccccc43)C23COc2ccccc2C3=O)cc1` (stereo unspecified), the molecule was classed as inactive.

Take `CCOc1ccc(N=c2scc(-c3ccccc3)n2CCO)cc1`: the molecule was classed as inactive.

For the molecule `CC1(C)OC(=O)C(=NNc2ccc(Cl)cc2)C(=O)O1`, the molecule was classed as inactive.

Regarding `Cc1cccc(CSc2nc3c(c(-c4cccs4)c2C#N)CN(C)CC3)c1`, the outcome was inactive.

Turning to `CC1(C)CC(=O)c2c(O)cc(OCc3ccc(Br)cc3)cc2O1`, the molecule was called inactive.

Take `O=C(CNC(=O)c1ccc(Cl)cc1)c1ccc(Cl)cc1`: the call was inactive.

Regarding `COC(=O)C(Cc1ccc(OC(=O)c2ccc(C(F)(F)F)cc2)cc1)N1Cc2ccccc2C1=O` (stereo unspecified), the result was inactive.

As to `Cc1ccsc1/C=N/Nc1ccc(F)cc1F`, the call was inactive.

For `CCOC(=O)c1ccc(N=Cc2nc3ccccc3n2C)cc1`, the molecule was called inactive.

For the molecule `CC1(C)CC(=O)c2cc(C(=O)NNc3ccccc3)c(=O)n(-c3ccccc3)c2C1`, the call was inactive.

`Cn1cnnc1SCc1ccc(-c2ccc(Br)cc2)o1`: the molecule was classed as inactive.

In the case of `O=C(Nc1ccc(CN2CCOCC2)cc1)c1ccc(-c2cc(Cl)ccc2Cl)o1`, the molecule was classed as inactive.

As for `CCOC(=O)c1ccc(N=C2S/C(=C\c3cc(C)n(-c4cccnc4)c3C)C(=O)N2C)cc1`, the call was inactive.

In the case of `C(=C\c1ccccc1)/C=N/Nc1nc2ccccc2s1`, the call was inactive.

Consider `O=C(COC(=O)C1CC2CCCC(C1)C2=O)NNC(=O)c1ccccc1F` (stereo unspecified), for which the result was inactive.

`CC1(c2ccc(Cl)c(Cl)c2)NC(=S)N2C1NC(=S)N2c1ccccc1` (stereo unspecified): the molecule was called inactive.

In the case of `CC(=O)Oc1c(C)cc(Cl)cc1C(=O)Nc1ccc([N+](=O)[O-])cc1Cl`, the result was inactive.

For `CCCc1nc2oc(C(=O)OCC)c(N)c2c2c1COC(C)(C)C2`, the result was inactive.

As to `O=C1c2ccccc2C(=O)N1Nc1ccccc1`, the molecule was called inactive.

In the case of `CCc1noc(C)c1C(=O)Nc1nc(-c2ccc(F)cc2)c(C)s1`, the molecule was classed as inactive.

As for `COc1ccc(-c2nc(NC(=O)c3[nH]c(C)c(C(C)=O)c3C)sc2C)cc1`, the result was inactive.

Regarding `CCOC(=O)c1ccc(Nc2cc3ccccc3c(=O)[nH]2)cc1`, the result was inactive.

On to `CCCCOP(=O)(OCCCC)C(Nc1ccc(C(=O)OCC)cc1)c1ccncc1` (stereo unspecified), for which the molecule was classed as inactive.

Regarding `Cc1ccc(C)c2nc(N3CCCC3)c(C#N)cc12`, the molecule was called inactive.

On to `N=c1c(C(=O)NC2CCCCC2)cc2c(=O)n3ccccc3nc2n1Cc1ccc(F)cc1`, for which the molecule was called inactive.

As to `Cc1ccc(S(=O)(=O)CNC(=S)c2ccc3ccccc3c2)cc1`, the call was inactive.

For `O=C(NC1CCCCCC1)c1ccccc1-c1ccccc1`, the molecule was classed as inactive.

For `CCOC(=O)N1CCN(C(=O)COC(=O)C2CCN(S(=O)(=O)c3c(Cl)cccc3Cl)CC2)CC1`, the call was inactive.

Consider `CCOc1ccccc1NC(=O)C12CC3CC(C1)CC(c1ccc(C)cc1)(C3)C2`, for which the call was inactive.

Take `COC(=O)CNC(=O)CSc1nc2sc(-c3ccccc3)cc2c(=O)n1-c1ccccc1`: the call was inactive.

As to `CCOc1ccc(-c2nn3c(-c4ccccc4)nnc3s2)cc1`, the molecule was called inactive.

For `Cc1ccccc1-c1nc2cc(N)ccc2o1`, the call was inactive.

On to `CCCCCCCCCCCCCCCC(=O)NCCO`, for which the molecule was classed as inactive.

Consider `CCCCCCCCCCNC(=O)C(=O)Nc1ccccn1`, for which the call was inactive.

As to `O=C(/C=C/c1ccco1)Nc1cccc(-c2nc3ccccc3[nH]2)c1`, the molecule was classed as inactive.

As for `N/C(Cc1ccc([N+](=O)[O-])cc1)=N\OC(=O)c1ccc2ccccc2c1`, the call was inactive.

Consider `COc1ccc(OC(=O)c2cc3cc(Cl)ccc3oc2=O)cc1`, for which the molecule was classed as inactive.

Consider `Cc1cccc(C)c1OCC(=O)Nc1cccc(-c2nnc(-c3ccccc3)o2)c1`, for which the molecule was classed as inactive.

Regarding `O=C(Nc1nc2c(s1)CCCC2)c1cc(-c2ccc3c(c2)OCO3)nc2ccccc12`, the outcome was inactive.

Take `Cc1cc(N2CCN(C(=O)Nc3ccccc3C#N)CC2)c2ccccc2n1`: the result was inactive.

As for `COc1ccc(N=N/C(=C\O)C(=O)c2cccs2)cc1`, the molecule was called inactive.

Turning to `Cc1ccc(C(=O)O/N=C(\N)c2ccc(Br)cc2)cc1C`, the result was inactive.

For `CCOCCCNS(=O)(=O)c1ccc(NC(=O)N2c3ccccc3Sc3ccccc32)cc1`, the molecule was called inactive.

Regarding `COc1ccc(N=Cc2c(OC)ccc3ccccc23)cc1`, the call was inactive.

`COc1ccc(N=Cc2c(O)cc(C)oc2=O)cc1`: the molecule was called inactive.

Regarding `CCOc1ccc(NC(=O)N(C2CCCCC2)C(C)c2ccncc2)cc1` (stereo unspecified), the result was inactive.

`CCOc1ccc(N=C(NC#N)SCC(=O)NC2CC2)cc1`: the result was inactive.

Take `CCOc1ccc(N=CC2=C(O)CC(c3ccco3)CC2=O)cc1` (stereo unspecified): the molecule was classed as inactive.

For `C=CCN1CC[C@]23c4c5ccc(O)c4O[C@H]2/C(=N/NC(=O)c2ccccc2)CC[C@@]3(O)[C@H]1C5`, the result was inactive.

For the molecule `COc1ccc(N=Cc2c[nH][nH]c2=O)cc1`, the molecule was classed as inactive.

On to `Cn1c(N)c(C(=O)COC(=O)c2ccc([N+](=O)[O-])o2)c(=O)n(C)c1=O`, for which the outcome was inactive.

On to `O=C(c1n[nH]c(=O)c2ccccc12)N1CCN(C2c3ccccc3-c3ccccc32)CC1`, for which the molecule was called inactive.

`COCCN=C1Sc2nc3ccc(C)cc3cc2CN1Cc1ccco1`: the molecule was called inactive.

With `C#CCCc1cscc1/C=[N+](\[O-])c1ccc(C(=O)OCC)cc1`, the molecule was classed as inactive.

With `O=C(O)c1ccccc1C(=O)NNc1ccc(Cl)cc1Cl`, the call was inactive.
